As usually defined, the AC50 is the midpoint of the concentration-response curve, whichever way the signal moves.

For three molecules, AC50 and outcome results are on record in PubChem BioAssay (EPA / NIEHS).

What all share (conditions): mRNA level, 48 h; actives raise or lower the signal
Read-out in test [1]: Protein phosphatase 2A (PPP2R4), PTPA (gene 5524)
The test can be described thus: LTEA_HepaRG_PPP2R4: Life Technologies and Expression Analysis (LTEA) Assay for Protein phosphatase 2A (PPP2R4) using HepaRG (AID 2283522). The gist of the method: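 Gene-expression endpoint in HepaRG hepatic cells: 48 h treatment across eight half-log concentrations up to 100 uM in 0.5% DMSO. PPP2R4 mRNA by qRT-PCR, normalized to three endogenous control genes.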

Read-out in test [2]: Phosphatase and tensin (PTEN), PTEN (gene 5728)
The test is described as follows: LTEA_HepaRG_PTEN: Life Technologies and Expression Analysis (LTEA) Assay for Phosphatase and tensin (PTEN) using HepaRG (AID 2283523). The gist of the method:
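Read-out is PTEN transcript level by multiplexed TaqMan qRT-PCR after 48 h chemical treatment of human HepaRG cultures in serum-free induction medium. Concentrations spanned 100 uM downward in half-log steps, 0.5% DMSO throughout; activity fitted in both directions against vehicle.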

Read-out in test [3]: solute carrier (SLC22A1), SLC22A1 (gene 6580)
The test is described as follows: LTEA_HepaRG_SLC22A1: Life Technologies and Expression Analysis (LTEA) Assay for solute carrier (SLC22A1) using HepaRG (AID 2283524). The gist of the method: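 HepaRG (human liver line), 48 h dosing in serum-free induction medium; 8 conc., half-log down from 100 uM, 0.5% DMSO vehicle, duplicates. Endpoint: SLC22A1 mRNA, qRT-PCR, housekeeping-normalized; gain/loss fit vs DMSO.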

Read-out in test [4]: Pyruvate Dehydrogenase Kinase 4 (PDK4), PDK4 (gene 5166)
The test is described as follows: LTEA_HepaRG_PDK4: Life Technologies and Expression Analysis (LTEA) Assay for Pyruvate Dehydrogenase Kinase 4 (PDK4) using HepaRG (AID 2283525). The gist of the method: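 In this multiplexed human HepaRG expression assay, cells are treated 48 h with test chemicals across an eight-point range starting at 100 uM. PDK4 mRNA changes, normalized to ACTB/GAPDH/POLR2A, are fitted in both directions relative to vehicle.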

Read-out in test [5]: NAD(P)H dehydrogenase [quinone] 1 (NQO1), NQO1 (gene 1728)
The test can be described thus: LTEA_HepaRG_NQO1: Life Technologies and Expression Analysis (LTEA) Assay for NAD(P)H dehydrogenase [quinone] 1 (NQO1) using HepaRG (AID 2283526). The gist of the method: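 Human HepaRG hepatic cells received chemicals for 48 h in serum-free induction medium with 0.5% DMSO, up to 100 uM. Expression was assessed by TaqMan qRT-PCR against housekeeping controls and fitted bidirectionally against DMSO.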

Read-out in test [6]: Nuclear factor erythroid 2-related factor 2 (Homo sapiens) (UniProt Q16236)
The test can be described thus: LTEA_HepaRG_NFE2L2: Life Technologies and Expression Analysis (LTEA) Assay for Nuclear factor erythroid 2-related factor 2 (NFE2L2) Transcription Factor using HepaRG (AID 2283527). In short, it runs like this: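 Transcript level of NFE2L2 is the read-out, measured by microfluidic TaqMan qRT-PCR and normalized to three housekeeping genes. Human HepaRG cultures received test chemical for 48 h at up to 100 uM in half-log steps. Gain or loss of signal is fitted relative to 0.5% DMSO.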

Read-out in test [7]: succinate dehydrogenase complex iron sulfur subunit B (SDHB), SDHB (gene 6390)
The test can be described thus: LTEA_HepaRG_SDHB: Life Technologies and Expression Analysis (LTEA) Assay for succinate dehydrogenase complex iron sulfur subunit B (SDHB) using HepaRG (AID 2283528). The gist of the method:
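SDHB transcript level read by TaqMan qRT-PCR, housekeeping-normalised (ACTB, GAPDH, POLR2A), after 48 h chemical treatment of plated HepaRG cells; eight concentrations top 100 uM, half-log steps, 0.5% DMSO, duplicates; fitted both directions against DMSO.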

Read-out in test [8]: Signal transducer and activator of transcription 3 (Homo sapiens) (UniProt P40763)
The test can be described thus: LTEA_HepaRG_STAT3: Life Technologies and Expression Analysis (LTEA) Assay for Signal transducer and activator of transcription (STAT3) using HepaRG (AID 2283529). In short, it runs like this: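 Read-out is STAT3 mRNA level by qRT-PCR, normalized to three housekeeping genes, in human HepaRG liver cells treated for 48 h. Concentrations ran from 100 uM downward in half-log steps; curves were fitted for gain or loss relative to 0.5% DMSO.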

Read-out in test [9]: solute carrier (SLCO1B1), SLCO1B1 (gene 10599)
The test can be described thus: LTEA_HepaRG_SLCO1B1: Life Technologies and Expression Analysis (LTEA) Assay for solute carrier (SLCO1B1) using HepaRG (AID 2283530). In short, it runs like this: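 Differentiated human HepaRG cells were exposed for 48 h in serum-free induction medium to eight half-log concentrations, top 100 uM, in 0.5% DMSO. SLCO1B1 mRNA was measured by qRT-PCR, normalized to ACTB, GAPDH and POLR2A, and fitted bidirectionally against DMSO.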

Read-out in test [10]: sulfotransferase 2A1 (SULT2A1), SULT2A1 (gene 6822)
The test is described as follows: LTEA_HepaRG_SULT2A1: Life Technologies and Expression Analysis (LTEA) Assay for sulfotransferase 2A1 (SULT2A1) using HepaRG (AID 2283531). In short, it runs like this: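 HepaRG human liver cells, 48 h exposure in serum-free induction medium to 8 half-log concentrations topping at 100 µM (0.5% DMSO), duplicate wells. SULT2A1 mRNA measured by TaqMan qRT-PCR, normalized to ACTB/GAPDH/POLR2A; bidirectional fit against DMSO.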

Read-out in test [11]: Transforming Growth Factor (TGFA), TGFA (gene 7039)
The test can be described thus: LTEA_HepaRG_TGFA: Life Technologies and Expression Analysis (LTEA) Assay for Transforming Growth Factor (TGFA) using HepaRG (AID 2283532). In short, it runs like this:
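HepaRG (human liver line), 48 h exposure, 8 conc. half-log down from 100 uM, 0.5% DMSO vehicle, duplicates; serum-free induction medium. TGFA mRNA by TaqMan qRT-PCR, ACTB/GAPDH/POLR2A normalization; gain/loss fit vs DMSO.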

Read-out in test [12]: Transforming Growth Factor (TGFB1), TGFB1 (gene 7040)
The test can be described thus: LTEA_HepaRG_TGFB1: Life Technologies and Expression Analysis (LTEA) Assay for Transforming Growth Factor (TGFB1) Transporter using HepaRG (AID 2283533). In short, it runs like this:
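Differentiated HepaRG cells exposed 48 hr in serum-free induction medium to eight half-log concentrations up to 100 uM (0.5% DMSO), duplicate; TGFB1 mRNA by TaqMan qRT-PCR normalised to ACTB, GAPDH, POLR2A; bidirectional fit against DMSO.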

Read-out in test [13]: TIMP1, TIMP1 (gene 7076)
The test is described as follows: LTEA_HepaRG_TIMP1: Life Technologies and Expression Analysis (LTEA) Assay for TIMP1 using HepaRG (AID 2283534).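 For outcome: TaqMan qRT-PCR signal normalized to ACTB GAPDH and POLR2A housekeeping genes.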 In short, it runs like this:
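Differentiated HepaRG cells exposed 48 h in serum-free induction medium, duplicates, eight half-log concentrations from 100 uM in 0.5% DMSO. TIMP1 mRNA by qRT-PCR normalized to ACTB, GAPDH, POLR2A; bidirectional fitting against DMSO.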

Read-out in test [14]: Tumor necrosis factor receptor 1 (TNFRSF1A), TNFRSF1A (gene 7132)
The test is described as follows: LTEA_HepaRG_TNFRSF1A: Life Technologies and Expression Analysis (LTEA) Assay for Tumor necrosis factor receptor 1 (TNFRSF1A) using HepaRG (AID 2283535). In short, it runs like this:
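Differentiated HepaRG cells in serum-free induction medium, exposed 48 h in duplicate to 8 half-log concentrations up to 100 uM in 0.5% DMSO. TNFRSF1A mRNA by Fluidigm TaqMan qRT-PCR, normalized to ACTB, GAPDH, POLR2A; bidirectional fit.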

Read-out in test [15]: Thyroid Hormone Responsive (THRSP), THRSP (gene 7069)
The test can be described thus: LTEA_HepaRG_THRSP: Life Technologies and Expression Analysis (LTEA) Assay for Thyroid Hormone Responsive (THRSP) using HepaRG (AID 2283536). The gist of the method: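 mRNA induction or loss relative to 0.5% DMSO vehicle was fitted bidirectionally across an eight-point curve whose highest exposure was 100 uM. Human HepaRG liver cells received chemicals in duplicate over 48 h before RNA extraction.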

Read-out in test [16]: UDP glucuronosyltransferase (UGT1A1), UGT1A1 (gene 54658)
The test is described as follows: LTEA_HepaRG_UGT1A1: Life Technologies and Expression Analysis (LTEA) Assay for UDP glucuronosyltransferase (UGT1A1) using HepaRG (AID 2283538). The gist of the method: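 Human liver HepaRG cultures receive test chemical for 48 h, up to 100 uM in 0.5% DMSO, with phenobarbital induction controls. UGT1A1 mRNA is measured by qRT-PCR and normalized to ACTB, GAPDH and POLR2A.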

Read-out in test [17]: UDP glucuronosyltransferase (UGT1A6), UGT1A6 (gene 54578)
The test is described as follows: LTEA_HepaRG_UGT1A6: Life Technologies and Expression Analysis (LTEA) Assay for UDP glucuronosyltransferase (UGT1A6) using HepaRG (AID 2283539). The gist of the method: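 Differentiated HepaRG cells, ~100,000/well, were exposed for 48 h in serum-free induction medium with 0.5% DMSO to 8-point half-log series topping at 100 uM, in duplicate. mRNA measured by Fluidigm TaqMan qRT-PCR, normalized to ACTB, GAPDH and POLR2A.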

Read-out in test [18]: X-box binding protein 1 (XBP1), XBP1 (gene 7494)
The test can be described thus: LTEA_HepaRG_XBP1: Life Technologies and Expression Analysis (LTEA) Assay for X-box binding protein 1 (XBP1) using HepaRG (AID 2283540). In short, it runs like this:
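Differentiated human HepaRG cells in serum-free induction medium exposed 48 h in duplicate to eight half-log concentrations up to 100 uM in 0.5% DMSO. XBP1 mRNA measured by Fluidigm TaqMan qRT-PCR, normalized to ACTB, GAPDH, POLR2A; bidirectional fitting against DMSO.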

Read-out in test [19]: Nuclear factor NF-kappa-B p105 subunit (Homo sapiens) (UniProt P19838)
The test is described as follows: LTEA_HepaRG_NFKB1: Life Technologies and Expression Analysis (LTEA) Assay for Nuclear Factor Kappa B Subunit 1 (NFKB1) using HepaRG (AID 2283521). In short, it runs like this: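 NFKB1 transcript was measured by TaqMan qRT-PCR on Fluidigm arrays, normalised to three housekeeping genes and fitted in both directions against 0.5% DMSO. HepaRG cells were dosed in duplicate for 48 h in serum-free induction medium, eight half-log steps from 100 uM.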

Molecules are shown by their SMILES. Calls of active or inactive are those of the source. Rule for the calls: active = hit-call score of the fitted dose curve at least 0.9, where 1 is the maximum; inactive = score below 0.9.

Chain of Signal transducer and activator of transcription 3 (Homo sapiens) (P40763 whole entry, looked up): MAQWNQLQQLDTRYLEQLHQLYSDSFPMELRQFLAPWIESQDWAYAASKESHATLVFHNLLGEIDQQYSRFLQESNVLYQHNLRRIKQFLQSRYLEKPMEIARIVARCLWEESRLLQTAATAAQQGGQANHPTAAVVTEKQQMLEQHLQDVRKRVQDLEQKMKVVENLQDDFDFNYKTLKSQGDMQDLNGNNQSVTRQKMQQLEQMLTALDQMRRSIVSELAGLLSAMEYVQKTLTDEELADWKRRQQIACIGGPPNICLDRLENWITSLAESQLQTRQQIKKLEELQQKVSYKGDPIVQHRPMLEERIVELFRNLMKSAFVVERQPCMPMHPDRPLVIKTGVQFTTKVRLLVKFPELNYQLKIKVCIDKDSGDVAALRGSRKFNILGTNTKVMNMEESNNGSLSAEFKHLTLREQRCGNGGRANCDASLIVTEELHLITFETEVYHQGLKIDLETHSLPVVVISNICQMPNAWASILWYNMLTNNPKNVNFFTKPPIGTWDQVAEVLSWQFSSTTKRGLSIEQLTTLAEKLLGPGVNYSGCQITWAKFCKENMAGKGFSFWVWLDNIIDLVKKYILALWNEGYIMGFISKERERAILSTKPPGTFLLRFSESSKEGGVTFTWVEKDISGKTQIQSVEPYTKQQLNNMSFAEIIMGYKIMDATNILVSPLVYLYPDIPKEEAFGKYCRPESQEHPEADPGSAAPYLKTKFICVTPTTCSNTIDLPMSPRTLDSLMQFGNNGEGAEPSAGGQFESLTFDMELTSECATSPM
Chain of Nuclear factor erythroid 2-related factor 2 (Homo sapiens) (Q16236 whole entry, looked up): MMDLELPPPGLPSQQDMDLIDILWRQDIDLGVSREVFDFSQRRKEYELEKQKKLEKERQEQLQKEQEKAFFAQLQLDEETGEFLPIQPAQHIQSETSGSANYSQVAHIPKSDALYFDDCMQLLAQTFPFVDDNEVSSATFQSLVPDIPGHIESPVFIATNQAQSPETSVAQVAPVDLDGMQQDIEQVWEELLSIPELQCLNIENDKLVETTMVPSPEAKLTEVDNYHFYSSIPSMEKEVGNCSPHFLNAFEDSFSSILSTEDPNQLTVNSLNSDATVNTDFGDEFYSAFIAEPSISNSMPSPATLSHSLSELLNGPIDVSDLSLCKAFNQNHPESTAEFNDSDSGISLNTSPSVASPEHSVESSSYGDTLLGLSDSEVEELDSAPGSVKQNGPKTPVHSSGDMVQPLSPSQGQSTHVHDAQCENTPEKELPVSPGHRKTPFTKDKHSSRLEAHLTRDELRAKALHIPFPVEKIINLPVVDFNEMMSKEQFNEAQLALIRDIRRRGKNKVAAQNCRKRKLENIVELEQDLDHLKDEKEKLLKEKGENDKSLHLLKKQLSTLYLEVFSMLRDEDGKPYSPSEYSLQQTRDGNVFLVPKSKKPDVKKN
Chain of Nuclear factor NF-kappa-B p105 subunit (Homo sapiens) (P19838 whole entry, looked up): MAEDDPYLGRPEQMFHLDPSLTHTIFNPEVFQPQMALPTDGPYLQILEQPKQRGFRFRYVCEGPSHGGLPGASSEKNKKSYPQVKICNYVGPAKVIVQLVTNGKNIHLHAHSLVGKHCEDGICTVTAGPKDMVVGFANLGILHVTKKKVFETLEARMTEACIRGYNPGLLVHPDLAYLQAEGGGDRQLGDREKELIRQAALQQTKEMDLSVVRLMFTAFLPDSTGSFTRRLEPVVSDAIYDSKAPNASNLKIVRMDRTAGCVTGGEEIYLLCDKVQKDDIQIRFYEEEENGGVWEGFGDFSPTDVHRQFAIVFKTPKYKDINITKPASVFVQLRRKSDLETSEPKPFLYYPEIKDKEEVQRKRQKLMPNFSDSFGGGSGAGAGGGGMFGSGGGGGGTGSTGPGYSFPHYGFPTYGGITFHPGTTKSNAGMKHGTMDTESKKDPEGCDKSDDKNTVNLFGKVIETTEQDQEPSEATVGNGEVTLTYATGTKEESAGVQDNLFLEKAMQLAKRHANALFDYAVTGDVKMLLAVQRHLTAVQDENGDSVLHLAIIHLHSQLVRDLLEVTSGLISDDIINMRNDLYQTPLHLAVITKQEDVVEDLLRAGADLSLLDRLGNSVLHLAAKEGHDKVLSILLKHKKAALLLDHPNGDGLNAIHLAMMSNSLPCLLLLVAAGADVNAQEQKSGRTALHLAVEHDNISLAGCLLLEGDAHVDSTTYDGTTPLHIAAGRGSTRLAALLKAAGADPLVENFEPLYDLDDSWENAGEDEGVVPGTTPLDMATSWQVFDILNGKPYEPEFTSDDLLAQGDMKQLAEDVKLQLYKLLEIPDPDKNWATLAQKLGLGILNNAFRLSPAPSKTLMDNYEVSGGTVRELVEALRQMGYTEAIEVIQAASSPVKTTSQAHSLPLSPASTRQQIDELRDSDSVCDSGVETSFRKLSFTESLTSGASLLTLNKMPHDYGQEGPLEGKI

Turning to `c1ccc2c(c1)-c1cccc3c1c-2cc1ccccc13`, the AC50 is 14.3 µM (active) in test [1]; 18.8 µM (active) in test [3]; 8.2 µM (active) in test [4]; 11.4 µM (active) in test [7]; 6.57 µM (active) in test [8]; 13.7 µM (active) in [9]. For the same molecule, the concentration at half-maximal activity (AC50) in test [10] was 16.8 µM (active); in test [11], 7.13 µM (active); in test [13], 4.93 µM (active); in test [14] it was 14.7 µM (active); in test [15], 27.7 µM (active); in [18] it was 12.7 µM (active). Also, the molecule was classed as inactive in test [2], in test [5], in [6], in [12], in [16] and in test [17].
As to `Nc1ccn([C@@H]2O[C@H](CO)[C@@H](O)[C@@H]2O)c(=O)n1`, the outcome in test [1], in test [2], in [3], in [4], in test [5] and in test [6] was inactive. Moreover, the outcome in test [7], in test [8], in test [9], in [10], in test [11] and in test [12] was inactive. Moreover, the molecule was called inactive in test [13], in [14], in test [16], in test [17] and in [18].
As to `NC(=O)N(O)[C@@H]1COc2cc(OCc3ccccc3)ccc21`, the result in test [19], in [1], in test [2], in [3], in test [4] and in test [5] was inactive. The result in test [6], in [7], in test [8], in [9], in test [10] and in test [12] was inactive. For the same molecule, the result in test [13], in test [14], in test [16], in test [17] and in test [18] was inactive.
